Measured values from PubChem BioAssay.
A number with no mark means an inactive call. For part of these data: Results with a measured potency or affinity are listed apart. Active and inactive are the calls of the source. Unless noted, how the calls were made is not given here.

Tests used:
[1] = antimalarial activity against Dd2 strain (AID 2302;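 active means growth inhibition above 50% at the single 2 µM test dose, taken to imply half-maximal potency below 2 µM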;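 further: 0% = DMSO untreated growth and 100% = chloroquine plus artemisinin killed control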); conditions: P. falciparum Dd2 in RBCs, LDH growth readout, 72 h; at 2 µM; hits give high values
[2] = HepG2 cytotoxicity, primary screen, cytotoxicity control for P. falciparum antimalarial project, cell-based, ATP luminescence (AID 2303;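 active means inhibition above 50%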;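 further: 0% = DMSO wells and 100% = digitonin-killed cells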); conditions: HepG2 viability, 24-48 h, at 10 µM, hits give high values
[3] = molecular target: L-lactate dehydrogenase (Plasmodium falciparum (isolate CDC / Honduras)) (UniProt Q27743); experiment: PfLDH activity inhibition – cell lysate, 3D7 strain, counter-screen for P. falciparum growth inhibition project (AID 2304);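 further: 0% = vehicle and 100% = reference inhibitor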; conditions: P. falciparum 3D7 crude extract, LDH APAD/NBT absorbance; at 2 µM; hits give high values
[4] = inhibition of 3D7 malaria parasite growth – strain 3D7 (AID 2306);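 further: 0% = DMSO wells and 100% = chloroquine plus artemisinin control wells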; conditions: P. falciparum 3D7 erythrocytic growth, LDH absorbance, 72 h; at 2 µM; hits give high values
[5] = molecular target: Calcium-dependent protein kinase 1 (Plasmodium falciparum (isolate 3D7)) (UniProt P62344); experiment: PfCDPK1 kinase inhibitors, biochemical, TCAMS library (AID 1159585; cut-off not given, nearly all actives have IC50 up to about 0.98 µM;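 further: inhibitors leave more ATP so luminescence rises with inhibition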); conditions: recombinant PfCDPK1, Kinase-Glo ATP depletion luminescence
[6] = molecular target: Plasmodium falciparum protein kinase 6 (PK6, PF3D7_1337100) (UniProt Q8IDW1); experiment: PfPK6 kinase inhibitors, biochemical, TCAMS library (AID 1159586); conditions: recombinant PfPK6, Kinase-Glo ATP depletion luminescence
[7] = molecular target: Protein kinase 7 (PK7), Plasmodium falciparum 3D7 (PF3D7_0213400) (UniProt Q7YTF7); experiment: inhibition of Plasmodium PK7 catalytic activity – biochemical, TCAMS antimalarial set, Kinase-Glo luminescence (AID 1159587); conditions: recombinant PfPK7, Kinase-Glo ATP depletion luminescence
[8] = molecular target: Calcium-dependent protein kinase 4 (Plasmodium falciparum (isolate 3D7)) (UniProt Q8IBS5); experiment: PfCDPK4 kinase inhibitors, biochemical, TCAMS library (AID 1159588; cut-off not given, nearly all actives have IC50 up to about 0.91 µM); conditions: recombinant PfCDPK4, Kinase-Glo ATP depletion luminescence
Sequence of Calcium-dependent protein kinase 4 (Plasmodium falciparum (isolate 3D7)) (Q8IBS5 whole entry, looked up): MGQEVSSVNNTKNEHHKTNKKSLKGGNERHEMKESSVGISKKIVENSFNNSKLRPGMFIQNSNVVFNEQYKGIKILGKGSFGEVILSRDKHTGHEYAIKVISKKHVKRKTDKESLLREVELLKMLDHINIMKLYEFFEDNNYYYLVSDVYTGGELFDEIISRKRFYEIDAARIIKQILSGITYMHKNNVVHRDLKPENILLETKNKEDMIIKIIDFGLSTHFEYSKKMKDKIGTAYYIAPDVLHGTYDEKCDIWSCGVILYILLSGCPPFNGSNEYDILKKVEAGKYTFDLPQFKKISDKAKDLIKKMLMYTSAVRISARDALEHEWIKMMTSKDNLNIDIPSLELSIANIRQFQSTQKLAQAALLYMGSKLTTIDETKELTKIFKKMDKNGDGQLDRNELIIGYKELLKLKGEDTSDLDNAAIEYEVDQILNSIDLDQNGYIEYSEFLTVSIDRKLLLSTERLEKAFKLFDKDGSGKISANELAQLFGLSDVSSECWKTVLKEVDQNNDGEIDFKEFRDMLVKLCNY

Sequence of Calcium-dependent protein kinase 1 (Plasmodium falciparum (isolate 3D7)) (P62344 whole entry, looked up): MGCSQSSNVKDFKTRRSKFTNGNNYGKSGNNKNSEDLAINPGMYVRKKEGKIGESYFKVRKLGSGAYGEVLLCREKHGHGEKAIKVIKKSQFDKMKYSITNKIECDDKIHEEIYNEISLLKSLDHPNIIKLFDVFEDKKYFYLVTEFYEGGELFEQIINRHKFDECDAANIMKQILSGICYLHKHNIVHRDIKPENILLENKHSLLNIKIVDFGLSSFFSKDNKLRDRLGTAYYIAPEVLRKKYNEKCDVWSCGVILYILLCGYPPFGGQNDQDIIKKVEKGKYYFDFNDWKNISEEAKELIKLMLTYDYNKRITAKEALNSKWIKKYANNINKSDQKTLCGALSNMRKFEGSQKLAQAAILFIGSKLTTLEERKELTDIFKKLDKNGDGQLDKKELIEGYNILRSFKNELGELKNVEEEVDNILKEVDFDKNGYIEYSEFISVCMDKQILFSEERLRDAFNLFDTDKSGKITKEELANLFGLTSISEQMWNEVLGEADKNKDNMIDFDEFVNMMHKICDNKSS
Sequence of Protein kinase 7 (PK7), Plasmodium falciparum 3D7 (PF3D7_0213400) (Q7YTF7 1-343): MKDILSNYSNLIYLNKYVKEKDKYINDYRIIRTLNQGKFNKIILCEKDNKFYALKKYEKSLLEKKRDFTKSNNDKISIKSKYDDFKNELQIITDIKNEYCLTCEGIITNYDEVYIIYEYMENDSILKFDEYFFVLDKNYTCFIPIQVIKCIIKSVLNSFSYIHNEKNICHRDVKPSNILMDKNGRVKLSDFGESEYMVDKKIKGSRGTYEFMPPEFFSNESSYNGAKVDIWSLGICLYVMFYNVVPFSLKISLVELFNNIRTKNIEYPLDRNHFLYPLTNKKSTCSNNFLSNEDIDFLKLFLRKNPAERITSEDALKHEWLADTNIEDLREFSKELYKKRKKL
Sequence of Plasmodium falciparum protein kinase 6 (PK6, PF3D7_1337100) (Q8IDW1 1-305): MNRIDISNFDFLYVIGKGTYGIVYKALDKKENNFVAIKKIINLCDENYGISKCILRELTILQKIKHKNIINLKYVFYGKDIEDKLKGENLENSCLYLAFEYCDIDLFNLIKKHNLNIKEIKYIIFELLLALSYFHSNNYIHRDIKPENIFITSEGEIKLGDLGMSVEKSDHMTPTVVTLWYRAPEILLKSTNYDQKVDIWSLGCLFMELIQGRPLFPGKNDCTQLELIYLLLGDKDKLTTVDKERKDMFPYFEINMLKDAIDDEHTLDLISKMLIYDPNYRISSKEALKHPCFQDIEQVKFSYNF
Sequence of L-lactate dehydrogenase (Plasmodium falciparum (isolate CDC / Honduras)) (Q27743 whole entry, looked up): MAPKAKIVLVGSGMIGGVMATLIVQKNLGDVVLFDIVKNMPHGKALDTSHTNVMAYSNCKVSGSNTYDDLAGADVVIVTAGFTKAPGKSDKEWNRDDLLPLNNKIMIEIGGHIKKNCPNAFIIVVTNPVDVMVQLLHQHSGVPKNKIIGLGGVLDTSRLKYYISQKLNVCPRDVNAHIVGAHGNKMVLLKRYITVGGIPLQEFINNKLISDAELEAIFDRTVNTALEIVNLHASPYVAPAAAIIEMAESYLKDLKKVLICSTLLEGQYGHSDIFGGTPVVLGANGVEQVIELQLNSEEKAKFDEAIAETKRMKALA

Row | SMILES | growth inhibition [1] | inhibition [2] | inhibition [3] | growth inhibition [4] | outcome [5] | outcome [6] | outcome [7] | outcome [8]
1 | COc1ccc(C2(CNCC(O)c3cccc([N+](=O)[O-])c3)CCCC2)cc1OC (configuration not stated) | 85% (active) | 10% | 5% | 93% (active) | inactive | inactive | inactive | inactive
2 | CCNc1cc(C(=O)N[C@@H](Cc2ccccc2)[C@H](O)CN[C@@H](C)c2ccccc2)cc(N2CCCC2=O)c1 | 96% (active) | 7% | 8% | 98% (active) | inactive | inactive | inactive | inactive
3 | COCn1ncc2cc(-c3cccc(NC(=O)c4csc(NC(C)=O)n4)c3)ccc21 | 68% (active) | 0% | 7% | 89% (active) | inactive | inactive | inactive | inactive
4 | COc1ccccc1CCNc1nc(C)cc(N[C@@H](Cc2ccccc2)C(=O)NCc2cccc(F)c2)n1 | 86% (active) | 31% | -2% | 99% (active) | inactive | inactive | inactive | inactive
5 | Cc1c(OC(C)C)nc2ccccc2c1C(=O)N[C@H](c1cccc(F)c1)C1CC1 | 34% | 6% | 3% | 83% (active) | inactive | inactive | inactive | inactive
6 | c1cncc(CCNCc2cccc(-c3ccc(-c4nc5ccccc5[nH]4)s3)c2)c1 | 97% (active) | 8% | -1% | 100% (active) | inactive | inactive | inactive | inactive
7 | OC(CNCc1cccc(Oc2ccc(Cl)cc2)c1)c1cc(C(F)(F)F)cc(C(F)(F)F)c1 (configuration not stated) | 101% (active) | -4% | 8% | 99% (active) | inactive | inactive | inactive | inactive
8 | CN(C(=O)/C=C/c1ccccc1F)C1CCN(CCCCCNC(=O)/C=C/c2ccc(Cl)c(Cl)c2)CC1 | 59% (active) | 73% (active) | -1% | 89% (active) | inactive | inactive | inactive | inactive
9 | CCCCCCCN1CC[C@@H](CCCc2ccnc3ccc(OCCN4CCOCC4)cc23)[C@@H](CC)C1 | 3% | 14% | 0% | 89% (active) | inactive | inactive | inactive | inactive
10 | O=C(/C=C/c1ccc(-c2nc3ccc(Cl)cc3[nH]2)cc1)NCc1cccc(F)c1 | 68% (active) | 1% | 2% | 99% (active) | inactive | inactive | inactive | inactive
11 | O=C(Nc1ccc(OC2CCN(Cc3ccc(F)cc3)C2)c(Cl)c1)c1cccs1 (configuration not stated) | 97% (active) | 21% | 2% | 98% (active) | inactive | inactive | inactive | inactive
12 | C[C@H](Nc1nc(C(Oc2ccccc2)c2ccccc2)nc2[nH]ncc12)c1ccccc1 (some centres not stated) | 56% (active) | 15% | -5% | 100% (active) | inactive | inactive | inactive | inactive
13 | Cc1ccc(C)c(NC(=O)CC2C(=O)N(c3ccccc3)C(=S)N2Cc2ccco2)c1 (configuration not stated) | 99% (active) | 9% | -1% | 101% (active) | inactive | inactive | inactive | inactive
14 | OCCN1CCN(c2ccc(Nc3ccnc4cc5ccccc5cc34)cc2)CC1 | 100% (active) | 98% (active) | -1% | 100% (active) | inactive | inactive | inactive | inactive
15 | Fc1ccc(-c2cncc(-c3ccc(F)cc3)n2)cc1 | 94% (active) | 7% | 2% | 99% (active) | inactive | inactive | inactive | inactive
16 | N#Cc1ccc(N2CCN(Cc3cccc(-c4cccc(-c5nc6ccc(F)cc6[nH]5)c4)c3)CC2)nc1 | 52% (active) | 26% | 3% | 90% (active) | inactive | inactive | inactive | inactive
17 | c1cnc2ccc(NCc3ccc(-c4ccc(CNC5CCCC5)cc4)cc3)cc2c1 | 21% | 27% | -2% | 97% (active) | inactive | inactive | inactive | inactive
18 | COc1ccc(CNC(=O)Nc2cc3cc(-c4ccc(CN(C)C)cc4)ccc3n3c(C)nnc23)cc1 | 80% (active) | 99% (active) | -4% | 93% (active) | inactive | inactive | inactive | inactive
19 | Cc1cc(N2CCCC2)nc(/N=C(\N)Nc2cccc(C(F)(F)F)c2)n1 | 100% (active) | 33% | 1% | 101% (active) | inactive | inactive | inactive | inactive
20 | CC[C@H](NC(=O)c1c(N)c(-c2sccc2Cl)nc2ccccc12)c1ccccc1 | 92% (active) | 0% | -4% | 99% (active) | inactive | inactive | inactive | inactive

Row | SMILES | growth inhibition [1] | inhibition [2] | inhibition [3] | growth inhibition [4] | outcome [5] | outcome [6] | outcome [7] | outcome [8]
21 | NC1=NCN(OCc2ccc(Cl)c(Cl)c2)C(N)=N1 | 4% | 14% | -3% | 95% (active) | inactive | inactive | inactive | inactive
22 | COc1ccc2nccc([C@@H](O)CN3CCC(NC(=O)c4ccc(-c5ccc(C#N)cc5)cc4)CC3)c2c1 | 91% (active) | 42% | 4% | 101% (active) | inactive | inactive | inactive | inactive
23 | CCc1cc(NCc2ccncc2)nc(Nc2ccc(F)cc2)n1 | 17% | 8% | 0% | 92% (active) | inactive | inactive | inactive | inactive
24 | OC1CCCN(Cc2ccc(-c3cccc(-c4nc5ccc(F)cc5[nH]4)c3)cc2)C1 (configuration not stated) | 49% | 28% | -5% | 99% (active) | inactive | inactive | inactive | inactive
25 | CC(C)C[C@H](NC(=O)c1ccc(OCCN2CCOCC2)cc1)C(=O)N[C@H](/C=N/NC(=O)c1ccccc1)CCc1ccccc1 | 90% (active) | 17% | -3% | 98% (active) | inactive | inactive | inactive | inactive
26 | O=C(c1cccc(-c2noc(C(F)(F)F)n2)c1)N1CCN(C(=O)c2ccc3cc[nH]c3c2)CC1 | 85% (active) | 15% | -3% | 94% (active) | inactive | inactive | inactive | inactive
27 | COc1ccccc1NC(=O)Nc1cccc(-c2cccc(-c3nc4c(C)cccc4[nH]3)c2)c1 | 90% (active) | 11% | -1% | 101% (active) | inactive | inactive | inactive | inactive
28 | N=c1sc2ccccc2n1CC(O)c1ccc(Cl)c(Cl)c1 (configuration not stated) | 74% (active) | 4% | -2% | 99% (active) | inactive | inactive | inactive | inactive
29 | COc1cc2nc(N3CCC(CNC(=O)c4cc5ccccc5s4)CC3)nc(N)c2cc1OC | 101% (active) | 8% | 2% | 101% (active) | inactive | inactive | inactive | inactive
30 | Cc1cccc(C(=O)Nc2ccnc(N(C)CCCN(C)Cc3cccc(O)c3)c2)c1 | 71% (active) | 27% | -3% | 94% (active) | inactive | inactive | inactive | inactive
31 | COc1ccc2nccc([C@@H](O)CN3CCC(NCc4ccc5c(c4)NC(=O)C(C)S5)CC3)c2c1 (some centres not stated) | 72% (active) | 7% | 2% | 99% (active) | inactive | inactive | inactive | inactive
32 | Cn1c(N)c(C(=O)CSc2ncc(-c3ccc(F)cc3)n2Cc2ccccc2)c(=O)n(C)c1=O | 66% (active) | 11% | 1% | 88% (active) | inactive | inactive | inactive | inactive
33 | Cc1nc(Nc2ccc(C)c(Cl)c2)c2c(C)noc2n1 | 72% (active) | 0% | 0% | 94% (active) | inactive | inactive | inactive | inactive
34 | CC(C)(C)OC(=O)c1c(NC(=O)/C=C/c2ccc(O)c(O)c2)sc2c1CCCC2 | 77% (active) | 4% | 2% | 97% (active) | inactive | inactive | inactive | inactive
35 | COc1cc2ccccc2c(CON2C(N)=NC(N)=NC2(C)C)c1OC | 10% | 2% | 1% | 96% (active) | inactive | inactive | inactive | inactive
36 | Cn1cnc2nc(NCCc3ccccc3)nc(NCc3cccc4ccccc34)c21 | 98% (active) | 16% | -2% | 95% (active) | inactive | inactive | inactive | inactive
37 | O=C(Nc1cccc(-c2cccc(-c3nc4ccccc4[nH]3)c2)c1)Nc1ccc(F)c(F)c1F | 95% (active) | 78% (active) | -1% | 98% (active) | inactive | inactive | inactive | inactive
38 | O=C(Nc1ccc([N+](=O)[O-])cc1)Nc1cc(OCC(F)(F)F)cc(OCC(F)(F)F)c1 | 100% (active) | 71% (active) | 5% | 100% (active) | inactive | inactive | inactive | inactive
39 | CCc1nc(N)nc(N)c1-c1ccc(F)c(F)c1 | -1% | 58% (active) | -3% | 98% (active) | inactive | inactive | inactive | inactive
